# Bioassay records deposited in PubChem by National Center for Advancing Translational Sciences (NCATS).
# A selection: hits, their analogues and other compounds. The true share with any hit is near 2.4%.
# POLH inh: qHTS for Inhibitors of Polymerase Eta; recombinant Pol eta, fluorescent DNA replication assay; 390,000 compounds, 1.2% hits; Potency, µM (doses to about 114 µM), for inactives: top-dose activity change, negative = inhibition, most hits filed as inhibitors; DNA polymerase eta (Homo sapiens), Q9Y253; AID 588591, 2011; further: on the % scale 0 is the no-effect control and ±100 the full control effect
#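 Pol eta at 10 nM preincubated with compounds 15 min at room temperature; reaction started with fluorescent substrate (50 nM final) and read kinetically at 0 and 10 min.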
# GLS inh: qHTS for Inhibitors of Glutaminase (GLS); Glutaminase kidney isoform, mitochondrial (Homo sapiens), O94925; GLS enzymatic activity, qHTS titration; Potency, µM (highest dose often 45.5 µM), inactives show at the top dose activity change, negative = inhibition, hits mostly inhibitors; 410,000 compounds, 0.21% hits; AID 624170, 2012; further: on the % scale 0 is the no-effect control and ±100 the full control effect
# Target sequence (O94925 whole entry, looked up, canonical isoform): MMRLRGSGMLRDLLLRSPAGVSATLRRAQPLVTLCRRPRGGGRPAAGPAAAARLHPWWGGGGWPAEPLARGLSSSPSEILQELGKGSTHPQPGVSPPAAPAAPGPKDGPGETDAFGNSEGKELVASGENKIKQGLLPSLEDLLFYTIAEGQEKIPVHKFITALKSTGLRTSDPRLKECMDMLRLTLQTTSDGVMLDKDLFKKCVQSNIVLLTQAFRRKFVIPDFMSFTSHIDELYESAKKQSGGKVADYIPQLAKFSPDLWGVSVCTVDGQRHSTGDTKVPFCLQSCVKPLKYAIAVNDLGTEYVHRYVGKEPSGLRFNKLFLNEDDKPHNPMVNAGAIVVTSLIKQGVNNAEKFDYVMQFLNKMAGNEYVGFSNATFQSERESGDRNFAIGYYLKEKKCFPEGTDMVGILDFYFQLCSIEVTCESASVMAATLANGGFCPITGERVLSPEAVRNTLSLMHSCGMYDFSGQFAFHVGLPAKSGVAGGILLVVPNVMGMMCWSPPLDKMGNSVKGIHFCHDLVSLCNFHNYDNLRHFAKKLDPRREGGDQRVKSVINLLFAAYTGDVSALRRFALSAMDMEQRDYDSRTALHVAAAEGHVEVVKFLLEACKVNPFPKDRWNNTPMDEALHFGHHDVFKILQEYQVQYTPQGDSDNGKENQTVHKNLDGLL
#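 Human kidney-isoform GLS in 45 mM KH2PO4 pH 8.2, 0.02% Tween-20, with compound, started with 1mM L-Glutamine (added stock). Glutamate oxidase/HRP/Amplex red coupled fluorescence read at start and after 30 min at RT.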
# Pol beta inh: qHTS Assay for Inhibitors of DNA Polymerase Beta. AID 485314, 2010. Pol beta primer extension/strand displacement, fluorescence kinetic. Potency, µM (titrated, usually from 114 µM), for the others: top-dose activity change, negative = inhibition, most hits filed as inhibitors. P06746. 340,000 compounds, 1.3% hits; further: on the % scale 0 is the no-effect control and ±100 the full control effect
#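 10 nM enzyme + cpd, 15 min RT; start with substrate 50 nM final; read 0 min and after 10 min RT. Corrected, normalized data; 4-parameter Hill curve fit.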
# Pol kappa inh: qHTS for Inhibitors of Polymerase Kappa. DNA polymerase kappa (Homo sapiens), Q9UBT6. purified Pol kappa, fluorescent DNA synthesis assay, 10 min. Potency, µM (series often up to 107 µM), for the others: at the highest dose activity, negative = inhibition, most hits filed as inhibitors. 400,000 compounds, 0.53% hits. AID 588579, 2011; further: on the % scale 0 is the no-effect control and ±100 the full control effect
#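 Enzyme at 10 nM met test compounds for 15 min at room temperature. Substrate addition (50 nM final) began the reaction, which was monitored by fluorescence at 0 and 10 min.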
# APEX1 inh: qHTS Assay for Inhibitors of the Human Apurinic/apyrimidinic Endonuclease 1 (APE1); AID 2517, 2012; 350,000 compounds, 0.35% hits; Potency, µM (top dose mostly 65.8 µM), for inactives: at the highest dose activity change, negative = inhibition, actives largely listed as inhibitors; DNA repair nuclease/redox regulator APEX1 (Homo sapiens), P27695; recombinant APE1, TAMRA/BHQ-2 abasic DNA cleavage fluorescence;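 further: plate controls were vehicle for no effect and reference inhibitor for full effect; nearly all actives have a fitted effect of over 55% in size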
#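 Readout is kinetic fluorescence (ex 525, em 598 nm) from cleavage of 50 nM TAMRA/BHQ-2 THF abasic duplex by 0.75 nM APE1, compound added 15 min beforehand at RT.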
# Pol iota inh: qHTS for Inhibitors of Polymerase Iota. DNA polymerase iota (Homo sapiens), Q9UNA4. AID 588590, 2011. 390,000 compounds, 1% hits. Pol iota fluorescent replication assay, 10 min. Potency, µM (titrated, usually from 115 µM), for the others: at the highest dose activity, negative = inhibition, most hits filed as inhibitors
#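 Fluorescent replication assay read twice, at 0 min and 10 min after adding 50 nM (final) substrate. Enzyme (10 nM) and compounds were first incubated 15 min at room temperature; enzyme-free buffer wells were negative controls.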
# Active calls of the source: *; ? = inconclusive; nt = no result given; ! = not active in a repeat; [ ] = dose if it differs, or a comment. The call rests on the fitted dose curve; in most records, active means well fitted curve in the direction sought with a large enough effect; inconclusive means small, poorly fitted or top-dose-only effect, or another doubt; inactive means no such curve, though single readings can be large; an effect the other way counts as inactive or inconclusive. Potency means the concentration at half of the fitted maximal effect.
SMILES,POLH inh,GLS inh,Pol beta inh,Pol kappa inh,APEX1 inh,Pol iota inh
Cc1cccc(C(=O)NNS(=O)(=O)c2ccccc2)c1O,2%,6.3µM*,50%,-12%,18%,87%
Cc1cccc(Nc2sc(C(=O)c3cc4cc(Cl)ccc4o3)c(N)c2C#N)c1,?,-9%,10µM*,-10%,-1%,-4%
O=C(N/N=C/c1ccc(Cl)cc1)c1ccc2c(c1)OCO2,7%,2%,35µM*,-6%,-26%,79µM*
Cc1cc2c(N)cccc2nn1,-11%,7%,22µM*,89µM*,-1%,5.6µM*
Cc1onc(-c2c(F)cccc2Cl)c1C(=O)OCn1nnc2ccccc2c1=O,-18%,-5%,34%,-9%,12%,?
COCCn1cnnc1SCC(=O)Nc1sc2c(c1C#N)CCC2,?,21%,nt,-41%,10%,?
COc1cc(/C=C/C(=O)OCC(=O)Nc2ccc([N+](=O)[O-])cc2)ccc1O,-2%,6%,3%,-12%,0%,-19%
COC(=O)c1[nH]c(=O)c2ccccc2c1O,-22%,24%,0%,-7%,?,22µM*
O=C(/C(=N/N=C/c1ccc(O)c(O)c1O)c1ccccc1)c1ccccc1,?,-6%,3.5µM*,-32%,5%,18µM*
CN1c2ccc([N+](=O)[O-])cc2N(C)C1(C)c1ccccc1 (stereo unspecified),-9%,23%,-1%,-6%,-14%,2%
COc1cc(NC(=O)c2ccccc2F)c(OC)cc1NC(=O)CN1CCOCC1,-16%,-18%,14%,-9%,-4%,104%
C(#Cc1ccccc1)C[N+]1(CC#Cc2ccccc2)CCCC1,1%,8%,47%,0%,-2%,24%
Cc1ccc(CCN2CC(C(=O)NCCCN3CCCCC3)CC2=O)cc1 (stereo unspecified),4%,-19%,81%,-1%,44%,-5%
O=c1c2ccccc2sn1-c1ccccc1,-9%,4.5µM*,1%,-13%,-5%,?
COc1ccccc1Nc1nc(N(C)c2ccccc2)nc(N)c1[N+](=O)[O-],-15%,3%,0%,-2%,21%,1%
CCN=C1S/C(=C/c2ccc(-c3ccc(Cl)cc3C(=O)O)o2)C(=O)N1CC,35µM*,?,0%,-18%,-8%,-6%
CCCC(=O)OCC(=O)Nc1ccc2[nH]c(=O)[nH]c2c1,-7%,-5%,-5%,-18%,-2%,-18%
O=C(C[n+]1ccccc1)Nc1c(Cl)cc(Cl)cc1Cl,-12%,1%,8.9µM*,-11%,2%,23%
O=c1oc2cc(O)ccc2c2oc3cc(O)ccc3c12,?,7.9µM*,35µM*,?,?,?
N#Cc1cccc(NC(=O)CN2C(=O)NC3(CCCCCC3)C2=O)c1,-11%,2%,nt,-13%,2%,14%
S=c1[nH]nc(COc2ccccc2)n1/N=C/C=C/c1ccco1,28µM*,?,20µM*,?,?,?
O=C(O)c1cccc(Nc2cc(Cl)c3nonc3c2[N+](=O)[O-])c1,-35%,-4%,1%,-8%,0%,3.5µM*
O=C(O)CCC(=O)N1CCc2cc(S(=O)(=O)N3CC=C(c4ccccc4)CC3)ccc21,?,0%,22µM*,?,-6%,?
CCOc1ccc(NS(=O)(=O)c2ccc3[nH]cc(C(=O)N(C)Cc4ccccc4)c(=O)c3c2)cc1,-3%,14%,5%,-17%[60.1 µM],nt,?
N#Cc1c(Nc2ccccc2)c(C=NCCN2CCOCC2)c[nH]c1=O,-11%,20%,-3%,-7%,-5%,13%
SMILES,POLH inh,GLS inh,Pol beta inh,Pol kappa inh,APEX1 inh,Pol iota inh
Cc1ccc(CNC(=O)C23CN(Cc4ccccc4)CC2C(c2cccc([N+](=O)[O-])c2)=NO3)cc1 (stereo unspecified),0%,7%,-2%,-6%,2%,-4%
N#Cc1c(-c2cccs2)nc(SCc2ccc(Cl)cc2)[nH]c1=O,89µM*,-28%,56µM*,-5%,-15%,?
Cc1c(CCC(=O)N2CCC(C(=O)O)CC2)c(=O)oc2cc3oc4c(c3cc12)CCCC4,8%,5%,35µM*,4%,-2%,-3%
O=C(c1cc2ccccc2o1)N1CCN=C1SCc1cccc(F)c1,-17%,-3%,16%,-7%,1%,2%
CCn1c(C)c(C)c2cc(C(=O)NCCCN3CCCCCC3)ccc21,-6%,18%,5%,-12%,44%,89µM*
N#C/C(=C\c1ccc(Sc2ccccc2)o1)c1nc2ccccc2[nH]1,?,4%,40µM*,-30%,?,-4%
CC1(C)CC(=O)C=C(NCc2cccc(C(F)(F)F)c2)C1,-17%,5%,3%,-13%,4%,58%
COc1ccc2nc(N3C(=O)C(O)=C(C(=O)c4ccco4)C3c3ccc(C)o3)sc2c1 (stereo unspecified),-12%,10µM*,nt,-21%,-2%,?
COc1ccc(NC(C)=O)cc1S(=O)(=O)N1CCN(Cc2cccs2)CC1,25µM*,7%,nt,-42%,-16%,?
COc1ccc(/C=N\NC(=O)c2ccc(-c3ccccc3)cc2)c(OC)c1OC,-8%,-4%,-1%,-8%,8%,29%
N#CC1(c2ccc(NC(=O)c3ccccc3)cc2)CCCC1,nt,nt,3%,nt,10%,nt
Cc1cc(=O)[nH]c2cc(O)ccc12,2%,0%,2%,-8%,1%,9%
CCOC(=O)/C=C1\SCC(=O)N1CC(O)CN1C(=O)CS/C1=C\C(=O)OCC,-10%,7%,24%,-10%,0%,-2%
S=c1[nH]nc(-c2cc(-c3ccco3)[nH]n2)n1-c1cccc2ccccc12,?,?,25µM*,-15%,-4%,?
Cn1c2ccccc2c(=O)c2cc(C#CC3=CCCCC3)ccc21,45µM*,-15%,nt,?,24%,4µM*
CC1(C)S[C@@H]2[C@H](NC(=O)[C@@H](N)c3ccc(O)cc3)C(=O)N2[C@H]1C(=O)O,nt,nt,nt,-4%[12 µM],0%[21 µM],nt
CCCS(=O)(=O)NC(=O)C1(C)CCN(C(=O)c2ccc(OC)c(F)c2)C1 (stereo unspecified),nt,0%,nt,nt,nt,nt
Cc1nc2c(oc3ccc(Cl)cc32)c(=O)[nH]1,34%,10%,-13%,-5%,-10%,12%
COc1ccc(OC)c(NC(=O)CSc2nc3[nH]c(=O)[nH]c(=O)c3s2)c1,50µM*,0%,nt,-20%,nt,?
